Laboratory results as given in PubChem BioAssay (Tox21).
Records with an inconclusive call do not appear. Calls of active or inactive are those of the source. Unless noted, calls come from the whole dose curve; as a rule, active = well fitted curve in the direction sought with a large enough effect in the repeat runs; inconclusive = weak or mixed curves; inactive = no such curve, though single readings can be large; an effect the other way counts as inactive or inconclusive.

Tests used:
[1] = biological target: Thyrotropin receptor (Homo sapiens) (UniProt P16473); experiment: qHTS assay to identify small molecule agonists of the thyroid stimulating hormone receptor (TSHR) signaling pathway (AID 1224843; calls by dose curve; note: nearly all actives have a fitted effect of over 45% in size)
Outline: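 Screening of the Tox21 10K collection used HEK293 cells engineered with TSHR at 800 cells per well. After a 30-min room-temperature compound exposure, HTRF cAMP reagents were added and fluorescence recorded 1 h later.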

[2] = qHTS assay to identify small molecule agonists of H2AX - cell viability counter screen (AID 1224847; calls by dose curve; note: nearly all actives have a fitted effect of over 30% in size; note: potency is the fitted concentration of half-maximal effect)
Outline: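 Wild-type CHO-K1 cells (10% FBS medium) were plated overnight at 37C, exposed to compounds at 15 concentrations for 3 hr at 37C (0.76% DMSO final), and viability was read as CellTiter-Glo luminescence after 30 min at room temperature.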

[3] = qHTS assay to identify small molecule antagonists of the estrogen related receptor (ERR) signaling pathway from Tox21 library (AID 1224848); note: nearly all actives have a fitted effect of over 50% in size; note: potency is the fitted concentration of half-maximal effect
Outline: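 Antagonist-mode screen of the Tox21 10K library in an NTP-provided ERR reporter cell line; 18 h compound exposure at 37 C, luminescence measured with ONE-Glo.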

[4] = qHTS assay to identify small molecule agonists of the estrogen related receptor (ERR) signaling pathway from Tox21 library (AID 1224849; calls by dose curve; note: nearly all actives have a fitted effect of over 15% in size); conditions: ERR reporter cell line, ONE-Glo luciferase, 18 h; at 92.4 µM (top of the series) unless noted
Outline: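 We plated ERR reporter cells, waited 6 h, added compounds in DMSO by pin tool and incubated them 18 h at 37 C. ONE-Glo was then added and luminescence read after 30 min.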

[5] = qHTS RealTime-Glo MT Cell Viability Assay in HepG2 cells - 24 hour (AID 1224867); note: nearly all actives have a fitted effect of over 50% in size; note: potency is the fitted concentration of half-maximal effect
Outline: (§1)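 Viability was tracked continuously by NanoLuc luminescence from prosubstrate reduced by living HepG2 cells, at successive time points over 40 h of compound exposure. Cells with reagent were preincubated 5 h at 37 °C before compound addition.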

[6] = A CellTox Green Cytotoxicity Assay to monitor cytotoxicity in HEK293 cells - 0 hour (AID 1224869); note: nearly all actives have a fitted effect of over 50% in size
Outline: (§2)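 Each value comes from one timepoint of a single continuous run in which HEK293 cells with CellTox Green were exposed to compound for up to 40 h at 37 C, dye fluorescence rising with cell death.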

[7] = qHTS RealTime-Glo MT Cell Viability Assay in HepG2 cells - 40 hour (AID 1224870); note: nearly all actives have a fitted effect of over 50% in size; note: potency is the fitted concentration of half-maximal effect
Outline: (§3)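 Real-time viability: cells seeded at 600 per well together with NanoLuc and cell-permeant prosubstrate, compounds added after 5 h incubation. Luminescence tracked at 0, 8, 16, 24, 32 and 40 h of exposure.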

[8] = A CellTox Green Cytotoxicity Assay to monitor cytotoxicity in HEK293 cells - 40 hour (AID 1224871); note: nearly all actives have a fitted effect of over 45% in size; note: potency is the fitted concentration of half-maximal effect
Outline: as §2

[9] = qHTS RealTime-Glo MT Cell Viability Assay in HepG2 cells - 8 hour (AID 1224873); note: nearly all actives have a fitted effect of over 55% in size; note: potency is the fitted concentration of half-maximal effect
Outline: as §3

[10] = A CellTox Green Cytotoxicity Assay to monitor cytotoxicity in HEK293 cells - 24 hour (AID 1224875); note: nearly all actives have a fitted effect of over 45% in size; note: potency is the fitted concentration of half-maximal effect
Outline: as §2

[11] = qHTS RealTime-Glo MT Cell Viability Assay in HepG2 cells - 32 hour (AID 1224877); note: nearly all actives have a fitted effect of over 55% in size; note: potency is the fitted concentration of half-maximal effect
Outline: as §1

[12] = A CellTox Green Cytotoxicity Assay to monitor cytotoxicity in HepG2 cells - 24 hour (AID 1224878); note: nearly all actives have a fitted effect of over 45% in size; note: potency is the fitted concentration of half-maximal effect
Outline: (§4)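 Continuous culture of HepG2 cells with a membrane-impermeant DNA dye; rising fluorescence marks dead cells. Compound exposure lasted up to 40 h at 37 C, with reads every 8 h from 0 h.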

[13] = A CellTox Green Cytotoxicity Assay to monitor cytotoxicity in HepG2 cells - 40 hour (AID 1224879); note: nearly all actives have a fitted effect of over 40% in size; note: potency is the fitted concentration of half-maximal effect
Outline: as §4

[14] = qHTS assay to identify small molecule agonists of the hypoxia (HIF-1) signaling pathway (AID 1224846; active = well fitted activation curve with a large enough effect in the signal ratio in the repeat runs, not every such curve was filed as active; the % refers to the signal ratio)
Outline: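 Measured by blue/green FRET after loading CCF4-AM: beta-lactamase expressed from a hypoxia response element in ME-180 cells. Test agents were delivered in DMSO and left 17 hrs; cells had been plated 5 hrs earlier in low-serum (0.5% dialyzed FBS) medium.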

[15] = qHTS RealTime-Glo MT Cell Viability Assay in HEK293 cells - 32 hour (AID 1224868); note: nearly all actives have a fitted effect of over 50% in size; note: potency is the fitted concentration of half-maximal effect
Outline: (§5)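 Viability tracked continuously by luminescence as live cells reduce a prosubstrate for NanoLuc; HEK293 cells preincubated 5 h, compound-treated at 37 C, and read at 0, 8, 16, 24, 32 and 40 h.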

[16] = qHTS RealTime-Glo MT Cell Viability Assay in HEK293 cells - 16 hour (AID 1224872); note: nearly all actives have a fitted effect of over 50% in size; note: potency is the fitted concentration of half-maximal effect
Outline: as §5

[17] = qHTS RealTime-Glo MT Cell Viability Assay in HEK293 cells - 40 hour (AID 1224874); conditions: RealTime-Glo luminescence; max response: hits give low values; note: nearly all actives have a fitted effect of over 50% in size; note: potency is the fitted concentration of half-maximal effect
Outline: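 qHTS format; HEK293 cells with NanoLuc/prosubstrate reagent, 37 C/5% CO2 for 5 h pre-dosing; compounds 23 nL in DMSO; luminescence at each time point reflects viable cells.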

[18] = qHTS assay to identify small molecule agonists of the hypoxia (HIF-1) signaling pathway - cell viability counter screen (AID 1224844; calls by dose curve; note: nearly all actives have a fitted effect of over 50% in size; note: potency is the fitted concentration of half-maximal effect)
Outline: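 Luminescent ATP content (CellTiter-Glo, 30 min, room temperature) served as the viability measure in HRE-bla ME-180 cells exposed to compounds for 17 hrs in low-serum medium (0.5% dialyzed FBS).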

[19] = qHTS assay to identify small molecule agonists of H2AX (AID 1224845; active = well fitted activation curve with a large enough effect in the signal ratio in the repeat runs, not every such curve was filed as active; the % refers to the signal ratio; note: potency is the fitted concentration of half-maximal effect)
Outline: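 Phospho-H2AX Ser139 measured by HTRF (ex 320 nm; em 665 and 620 nm) after 24 hr antibody incubation. Compounds, 15 concentrations, 0.76% DMSO, were applied to CHO-K1 cells for 3hr at 37C before lysis.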

[20] = A CellTox Green Cytotoxicity Assay to monitor cytotoxicity in HepG2 cells - 16 hour (AID 1224876); note: nearly all actives have a fitted effect of over 45% in size; note: potency is the fitted concentration of half-maximal effect
Outline: as §4
% is set by controls: 0 for no effect and ±100 for the full control effect.

Chain of Thyrotropin receptor (Homo sapiens) (P16473 whole entry, looked up): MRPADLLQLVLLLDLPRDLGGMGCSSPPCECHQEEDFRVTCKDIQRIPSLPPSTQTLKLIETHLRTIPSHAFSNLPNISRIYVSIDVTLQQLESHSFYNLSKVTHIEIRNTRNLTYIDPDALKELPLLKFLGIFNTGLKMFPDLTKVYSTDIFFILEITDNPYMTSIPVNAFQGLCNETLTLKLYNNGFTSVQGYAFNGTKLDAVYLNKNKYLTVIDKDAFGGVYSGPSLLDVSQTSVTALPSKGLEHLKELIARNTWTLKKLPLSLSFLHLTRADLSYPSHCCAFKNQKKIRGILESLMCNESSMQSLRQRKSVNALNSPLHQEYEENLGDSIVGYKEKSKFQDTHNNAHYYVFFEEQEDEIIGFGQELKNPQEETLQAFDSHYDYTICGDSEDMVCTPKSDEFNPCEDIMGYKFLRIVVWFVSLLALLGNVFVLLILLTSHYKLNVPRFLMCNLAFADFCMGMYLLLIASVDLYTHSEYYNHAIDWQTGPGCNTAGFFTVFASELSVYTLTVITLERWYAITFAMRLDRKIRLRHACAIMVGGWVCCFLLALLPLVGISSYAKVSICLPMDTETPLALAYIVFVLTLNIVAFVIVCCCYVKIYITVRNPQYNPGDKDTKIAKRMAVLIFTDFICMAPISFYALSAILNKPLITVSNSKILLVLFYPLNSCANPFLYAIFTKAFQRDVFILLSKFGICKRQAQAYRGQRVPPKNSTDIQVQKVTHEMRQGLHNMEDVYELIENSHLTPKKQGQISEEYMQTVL

CCOC(=O)c1ccccc1C(=C1C=C(Br)C(=O)C(Br)=C1)c1cc(Br)c(O)c(Br)c1
inactive: Potency [1] | Potency [2] | activity change, positive = activation [4] -32.1% [at 42.5 µM] | Potency [5] | Potency [6] | Potency [7] | Potency [8] | Potency [9] | Potency [10] | Potency [11] | Potency [12] | Potency [13]
active: Potency [3] 45.7 µM

CC(C)Nc1cccnc1N1CCN(C(=O)c2cc3cc(NS(C)(=O)=O)ccc3[nH]2)CC1
inactive: Potency [1] | outcome [14] | Potency [2] | activity change, positive = activation [4] -20.7% [at 42.5 µM] | Potency [5] | Potency [15] | Potency [7] | Potency [16] | Potency [9] | max response [17] -29% | Potency [10] | Potency [12] | Potency [13]

CCCCN(CCN(CCCC)C(=O)N1CCOCC1)C(=O)N1CCOCC1
inactive: Potency [18] | Potency [19] | Potency [2] | Potency [15] | Potency [6] | Potency [7] | Potency [16] | Potency [9] | Potency [10] | Potency [12] | Potency [13]

C=C(C)[C@@H]1CCC2=CCC[C@@H](C)[C@]2(C)C1
inactive: Potency [18] | outcome [14] | Potency [2] | Potency [3] | activity change, positive = activation [4] -7.47% | Potency [15] | Potency [6] | Potency [7] | Potency [8] | Potency [16] | Potency [9] | max response [17] 0.724% | Potency [10] | Potency [11]

C/C=C\C/C=C/CCCCCCCCOC(C)=O
inactive: Potency [1] | Potency [2] | activity change, positive = activation [4] -15% | Potency [5] | Potency [15] | Potency [6] | Potency [7] | Potency [16] | Potency [9] | max response [17] -25.6% | Potency [10] | Potency [20] | Potency [11] | Potency [12] | Potency [13]

CCOC(=O)[C@H](CCc1ccccc1)N[C@@H](C)C(=O)N(CC(=O)O)C1Cc2ccccc2C1
active: Potency [18] 7.56 µM
inactive: Potency [19] | outcome [14] | Potency [2] | Potency [5] | Potency [15] | Potency [6] | Potency [7] | Potency [8] | Potency [16] | Potency [9] | max response [17] 5.01% | Potency [10] | Potency [20] | Potency [11] | Potency [12] | Potency [13]

CCCCN(CCCC)C(C(N)=O)c1ccc(OC)cc1 (stereo unspecified)
inactive: Potency [18] | outcome [14] | Potency [2] | Potency [6] | Potency [7] | Potency [8] | Potency [16] | Potency [9] | max response [17] -24.8% | Potency [10] | Potency [20] | Potency [11] | Potency [12] | Potency [13]

Oc1cc2c(cc1O)[C@H]1c3ccc(O)c(O)c3OC[C@@]1(O)C2
inactive: Potency [18] | activity change, positive = activation [4] -31.7% | Potency [15] | Potency [6] | Potency [20] | Potency [12]
active: Potency [3] 49.2 µM | Potency [5] 49.6 µM | Potency [9] 39.4 µM | Potency [10] 49.6 µM | Potency [11] 55.6 µM

CCCC(C(=O)OCCN(CC)CC)(c1ccccc1)c1ccccc1
inactive: activity change, positive = activation [4] -35.3% [at 42.5 µM] | Potency [6] | Potency [7] | Potency [9] | Potency [11]
active: Potency [3] 29.8 µM | Potency [15] 21.3 µM | Potency [17] 21.3 µM

CC(=O)[C@H]1[C@H](C#N)C[C@H]2[C@@H]3CC=C4C[C@@H](O)CC[C@]4(C)[C@H]3CC[C@@]21C
inactive: Potency [19] | activity change, positive = activation [4] -13.1% [at 42.5 µM] | Potency [5] | Potency [6] | Potency [7] | Potency [8] | Potency [16] | Potency [9] | Potency [10] | Potency [20] | Potency [11] | Potency [12] | Potency [13]

CC(C)COCC(CN(Cc1ccccc1)c1ccccc1)N1CCCC1 (stereo unspecified)
active: Potency [19] 49.2 µM | Potency [2] 43.8 µM | Potency [15] 10.7 µM | Potency [7] 23.9 µM | Potency [8] 21.3 µM | Potency [16] 8.49 µM | Potency [9] 23.9 µM | Potency [17] 10.7 µM | Potency [10] 23.9 µM | Potency [20] 21.3 µM | Potency [12] 23.9 µM | Potency [13] 19 µM

O=C1Cc2ccccc2N1c1c(Cl)cccc1Cl
active: Potency [3] 48.6 µM | Potency [15] 24.5 µM | Potency [17] 21.9 µM
inactive: Potency [19] | activity change, positive = activation [4] -43.8% | Potency [5] | Potency [6] | Potency [7] | Potency [8] | Potency [9] | Potency [10] | Potency [20] | Potency [11]

CCOc1cccc(-n2cc(C(=O)N3CCN(c4cc(C(=O)O)c5ccccc5c4)CC3)nc2-c2ccc(C)cc2)c1
inactive: outcome [14] | activity change, positive = activation [4] -37.7% | Potency [5] | Potency [15] | Potency [6] | Potency [7] | Potency [8] | Potency [16] | Potency [9] | max response [17] 7.68% | Potency [10] | Potency [20] | Potency [11] | Potency [12] | Potency [13]

O=C(OCC(O)CO)c1ccccc1Nc1ccnc2cc(Cl)ccc12 (stereo unspecified)
active: Potency [3] 26.6 µM | Potency [15] 8.49 µM | Potency [16] 8.49 µM | Potency [17] 8.49 µM
inactive: Potency [18] | activity change, positive = activation [4] -40.1% [at 42.5 µM] | Potency [7] | Potency [8] | Potency [9] | Potency [10] | Potency [12] | Potency [13]
